Results on 13 compounds are retold here after the supplement of paper PMC4894684.

Counter-ions that a name gives are not always drawn. ± gives the standard deviation of the averaged measurements. Bounds are passed on as bounds.

This experiment has as its system Toxoplasma gondii RH (in HFF). Description: parasite growth relative to the screen mean (all compounds = 100%); higher = less inhibition of parasite growth. The following applies: 5 µM; 72 h; oxygen 21 %. The method, boiled down:
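RH β-Gal–GFP Toxoplasma at MOI 1:5 was used to infect confluent human foreskin fibroblasts in 96-well plates within 2 h of pin-transferring compounds to 5 µM final. After 72 h at 21% O2, parasite number was determined by CPRG β-Gal assay against standard curves on the same plate. Growth is relative to the screen mean and averaged over two screens, with all compounds = 100%.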
For `CCOC(=O)c1ncn2c1CN(C)C(=O)c1cc(N=[N+]=[N-])ccc1-2`, the parasite growth is 60 ± 14%.

With `O=C1NC(=O)c2c1c1c3ccccc3[nH]c1c1[nH]c3ccccc3c21` [Arcyriaflavin A], the parasite growth worked out at 21.1 ± 14%.

`O=C1/C(=C/c2ccccc2)C[C@@]2(O)[C@H]3Cc4ccc(O)c5c4[C@@]2(CCN3CC2CC2)[C@H]1O5` [BNTX maleate] gave a parasite growth of less than 0%.

`CN(C)CCN(C)CCc1ccc(Cl)c(Cl)c1` [BD 1047 dihydrobromide]: the parasite growth stood at 89.4 ± 30%.

The compound `Clc1ccc(N2CCN(Cc3c[nH]c4ncccc34)CC2)cc1` [L-745,870 trihydrochloride] returned a parasite growth of 72.9 ± 7.7%.

In turn, `N.N.[Cl][Pt][Cl]` [Cisplatin] displayed a parasite growth of 144 ± 80%.

`CC(C)C[C@@H](N)C1(c2ccc(Cl)cc2)CCC1` registered a parasite growth of 111.4 ± 0.42%.

In turn, `Cc1cccc(C(C)c2c[nH]cn2)c1C` (stereo not drawn) [Medetomidine hydrochloride] showed a parasite growth of 24.7 ± 22%.

Compound `CCNC(=O)[C@H]1O[C@@H](n2cnc3c(N)ncnc32)[C@H](O)[C@@H]1O` came in with a parasite growth of 93 ± 12%.

In turn, `C(=C\c1ccccc1)/CN1CCN(CCOC(c2ccccc2)c2ccccc2)CC1` displayed a parasite growth of 16.2 ± 8.1%.

With `CCC[C@@H]1CC2=CC(=O)CC[C@]2(C)[C@H]2CC[C@@]3(C)[C@@H](CC[C@@]3(O)CCC(=O)O)[C@H]12`, the parasite growth came out at 75.2 ± 19%.

In the case of `C=CCN1CC[C@]23c4c5ccc(O)c4O[C@H]2C(=O)CC[C@@]3(O)[C@H]1C5` [Naloxone hydrochloride], the parasite growth is 143 ± 14%.

`Oc1ccc2c3c1O[C@H]1c4c(c5ccccc5n4Cc4ccccc4)C[C@@]4(O)C(C2)N(CC2CC2)CC[C@]314` [N-Benzylnaltrindole hydrochloride] showed a parasite growth of less than 0%.
